According to PubChem BioAssay (NCATS):
Inconclusive results are not listed. Values without a mark were called inactive. Calls of active or inactive are those of the source. Calls follow the shape of the dose curve; as a rule, active = well fitted curve in the direction sought with a large enough effect; inconclusive = small, poorly fitted or top-dose-only effect, or another doubt; inactive = no such curve, though single readings can be large; an effect the other way counts as inactive or inconclusive.

Assays:
[1] = BET inhibitor-based combinations targeting novel dependencies in MECOM-rearranged (r) AML: SET-2 cell line (AID 2202231); conditions: SET-2 AML cells viability, CellTiter-Glo luminescence, 48 h; viability: stronger effect = lower value, concentration not given here; also: nearly all actives have a fitted effect of over 35% in size; also: potency is read from the fitted curve at half-maximal effect;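 as to viability: plate controls were DMSO treated cells for no effect and wells without cells for full effect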
In short: (§1)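 AML cell lines seeded at 500 cells/well, treated with 11-point dose curves for 48 h. Viability by CellTiter-Glo luminescence, normalised to DMSO and empty wells; activity expressed as AUC and per-cell-line Z-transformed AUC.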

[2] = BET inhibitor-based combinations targeting novel dependencies in MECOM-rearranged (r) AML: MV-4-11 cell line (AID 2202233); also: nearly all actives have a fitted effect of over 45% in size; also: potency is read from the fitted curve at half-maximal effect
In short: (§2)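 Cells at 500/well were exposed for 48 hr to MIPE v5.0 drugs as 11-point dose curves. Viability was read by CellTiter-Glo luminescence and normalized to DMSO and empty-well controls. Activity was expressed as AUC and per-cell-line Z-AUC.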

[3] = BET inhibitor-based combinations targeting novel dependencies in MECOM-rearranged (r) AML: HNT-34 cell line (AID 2202234); also: nearly all actives have a fitted effect of over 35% in size; also: potency is read from the fitted curve at half-maximal effect
In short: as §2

[4] = BET inhibitor-based combinations targeting novel dependencies in MECOM-rearranged (r) AML: UCSD-AML1 cell line (AID 2202235); also: nearly all actives have a fitted effect of over 40% in size; also: potency is read from the fitted curve at half-maximal effect
In short: as §2

[5] = BET inhibitor-based combinations targeting novel dependencies in MECOM-rearranged (r) AML: AML-191 cell line (AID 2202236; also: nearly all actives have a fitted effect of over 35% in size; also: potency is read from the fitted curve at half-maximal effect)
In short: as §1

[6] = BET inhibitor-based combinations targeting novel dependencies in MECOM-rearranged (r) AML: AML-194 cell line (AID 2202237; also: nearly all actives have a fitted effect of over 40% in size; also: potency is read from the fitted curve at half-maximal effect)
In short: as §1

[7] = BET inhibitor-based combinations targeting novel dependencies in MECOM-rearranged (r) AML: OCI-AML3 cell line (AID 2202232); conditions: Potency: OCI-AML3 viability;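 also: series mostly up to about 46 µM; plate controls were DMSO vehicle wells for no effect and wells without cells for full effect; nearly all actives have a fitted effect of over 35% in size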
In short: as §1

Molecule | Potency [1] | Potency [2] | Potency [3] | Potency [4] | Potency [5] | Potency [6] | Potency [7] | viability [1] [%]
CCN(CC)CCNC(=O)c1c(C)[nH]c(/C=C2/C(=O)Nc3ccc(-c4csc(-c5ccccc5)n4)cc32)c1C | 9.34 µM (active) | 1.18 µM (active) | 26.3 µM (active) | 9.34 µM (active) | 7.42 µM (active) | 7.42 µM (active) | – | –
CCC[C@H](NC(=O)[C@@H]1[C@H]2CCC[C@H]2CN1C(=O)[C@@H](NC(=O)[C@@H](NC(=O)c1cnccn1)C1CCCCC1)C(C)(C)C)C(=O)C(=O)NC1CC1 | 0.263 µM (active) | – | – | – | – | inactive | inactive | –
COc1cc2c(NC3CCN(C4CCCCC4)CC3)nc(N3CCCN(C(C)C)CC3)nc2cc1OCCCN1CCCCC1 | – | 7.42 µM (active) | – | – | – | – | – | 109
Nc1ncnc2nc(-c3ccc(N4CCOCC4)nc3)cc(-c3cccc(Br)c3)c12 | – | 8.33 µM (active) | – | – | – | – | – | 91.6
CNCCN(C)Cc1cn[nH]c1-c1ccc(OC2CC(OCCC3CCOCC3)C2)cc1 (stereo unspecified) | – | 20.9 µM (active) | 18.6 µM (active) | – | – | – | – | 95.3
CC(=O)N[C@H]1CSSC[C@@H](C(N)=O)NC(=O)[C@H](C(C)C)NC(=O)[C@H](C)NC(=O)[C@H](Cc2cnc[nH]2)NC1=O | – | inactive | inactive | inactive | inactive | inactive | – | 113
Cn1c(-c2ccccc2C(F)(F)F)nnc1C12CCC(c3noc(C4CC(F)(F)C4)n3)(CC1)CC2 | – | 16.6 µM (active) | inactive | inactive | inactive | inactive | – | 105
Cc1cc(C)cc(Oc2ccc(CNC(=O)[C@H](C)N)cc2C)c1 | – | 18.6 µM (active) | – | – | – | – | – | 109
C=CC(=O)Nc1cccc(C)c1Nc1ncc2cc(-c3c(Cl)c(OC)cc(OC)c3Cl)ccc2n1 | 14.8 µM (active) | 4.17 µM (active) | 8.33 µM (active) | 5.25 µM (active) | 13.2 µM (active) | 11.8 µM (active) | – | –
O=c1oc2cc(O)ccc2s1 | – | inactive | inactive | inactive | inactive | inactive | – | 106
CCN(C)S(=O)(=O)Nc1ccc(F)c(C(=O)c2c[nH]c3ncc(-c4cnc(C5CC5)nc4)cc23)c1F | 18.6 µM (active) | 23.5 µM (active) | 4.17 µM (active) | 20.9 µM (active) | 16.6 µM (active) | – | – | –
C[C@@H]1N=C(N)NC(N(C)C)=N1 | – | inactive | inactive | inactive | inactive | inactive | – | 102
CC(C)(C)OC(=O)Nc1ccc(-c2cc(C(=O)NCCCCCCC(=O)NO)no2)cc1 | 2.95 µM (active) | 1.66 µM (active) | 2.35 µM (active) | 3.72 µM (active) | 2.63 µM (active) | 3.32 µM (active) | – | –
CC1(N)CCN(c2cccnc2NC(=O)c2nc(-c3ncccc3C(F)(F)F)cnc2N)CC1 | – | 7.42 µM (active) | 18.6 µM (active) | – | – | – | – | 101
CC[C@H](CC[C@@H](C)[C@H]1CC[C@H]2[C@@H]3CC=C4C[C@@H](O)CC[C@]4(C)[C@H]3CC[C@]12C)C(C)C | – | inactive | inactive | inactive | inactive | inactive | – | 104
O=S(=O)(NCCNC/C=C/c1ccc(Br)cc1)c1cccc2cnccc12 | 14.8 µM (active) | 14.8 µM (active) | – | – | – | – | – | –

Molecule | Potency [1] | Potency [2] | Potency [3] | Potency [4] | Potency [5] | Potency [6] | Potency [7] | viability [1] [%]
CN(C)c1ccc(C(=O)NCCCCCCC(=O)NO)cc1 | 0.934 µM (active) | 0.59 µM (active) | 1.18 µM (active) | 1.05 µM (active) | 1.18 µM (active) | 1.32 µM (active) | – | –
Cc1noc(C)c1-c1ccc(-c2cc(C(N)=O)c(NC(N)=O)s2)c(O[C@H]2CCNC2)c1 | – | inactive | inactive | inactive | inactive | inactive | – | 123
COc1ccccc1C(=O)Nc1cc2c(cc1N1CCNC[C@H]1C)n(C)c(=O)n2C | – | 5.9 µM (active) | – | – | – | – | – | 103
Cc1ccc(-c2ncn(-c3ccc(Nc4nccc(-c5cccc(N6CCOCC6)c5)n4)cc3)n2)cn1 | 3.72 µM (active) | 2.35 µM (active) | 2.95 µM (active) | 2.35 µM (active) | 2.35 µM (active) | 2.95 µM (active) | – | –
O=c1cc(N2CCOCC2)oc2c(-c3ccc4c(c3)OCCO4)csc12 | 3.32 µM (active) | 2.09 µM (active) | 5.25 µM (active) | 3.32 µM (active) | 5.25 µM (active) | 2.95 µM (active) | – | –
N=C1S/C(=C\c2ccc(-c3ccc4c(c3)C(=O)NC4=O)o2)C(=O)N1c1ccc(Br)cc1 | – | inactive | inactive | inactive | inactive | inactive | – | 117
CC[C@H](C)C(=O)O[C@H]1C[C@H](O)C=C2C=C[C@H](C)[C@H](CC[C@@H](O)C[C@@H](O)CC(=O)O)[C@H]21 | – | inactive | inactive | inactive | – | – | – | 113
CN(C)Cc1cccc(N=C(c2ccccc2)c2c(O)[nH]c3cc(C(=O)N(C)C)ccc23)c1 | 20.9 µM (active) | 6.61 µM (active) | 14.8 µM (active) | – | – | – | – | –
CCC(=O)NC[C@H](Cc1ccc(OCCc2nc(-c3ccccc3)oc2C)cc1)N/C(C)=C\C(=O)c1ccc(C(F)(F)F)cc1 | – | 23.5 µM (active) | – | – | – | – | – | 111
Nc1nccc2c1ncn2[C@@H]1C=C(CO)[C@@H](O)[C@H]1O | 0.525 µM (active) | 0.166 µM (active) | 0.833 µM (active) | – | – | – | – | –
Ac-PHSCN-NH2 | – | inactive | inactive | inactive | inactive | inactive | – | 109
O=C(O)/C=C/c1ccc(Cn2ccnc2)cc1 | – | inactive | inactive | inactive | inactive | inactive | – | 125
CONC(=O)c1ccccc1Nc1cc(Nc2cc(C)nn2C(C)C)ncc1Cl | – | 14.8 µM (active) | – | – | – | – | – | 86.2
CCO[C@@H]1OC(=O)C[C@@H]1NC(=O)[C@@H]1CCCN2C(=O)CC[C@H](NC(=O)c3nccc4ccccc34)C(=O)N12 | – | inactive | inactive | inactive | inactive | inactive | – | 125
CCCCCCCCCCCC1=C(O)C(=O)C=C(O)C1=O | – | 13.2 µM (active) | – | – | – | – | – | 115
